Assay results from PubChem BioAssay (NCI).
The panel holds about 79,000 compounds, 15% with a hit somewhere; the sample as a whole holds those more often. Calls of active or inactive are those of the source. Rule as the data show it: active = growth inhibition above about 70%; inactive = the rest.

What was measured:
[1] = NCI Yeast Anticancer Drug Screen. Data for the rad52 strain (AID 147);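 also: 0% = growth of vehicle-treated control cultures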; conditions: S. cerevisiae rad52 mutant growth inhibition, hits give high values
In short: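 Genetically altered yeast (DNA damage repair defect) treated with compound; inhibition calculated relative to vehicle.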

[2] = NCI Yeast Anticancer Drug Screen. Data for the wt1 strain (AID 149);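 also: 0% = growth of vehicle-treated wt1 cultures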; conditions: S. cerevisiae wt1 strain (SPY 50644) growth inhibition, hits give high values
In short: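 Measured: growth of wt1 yeast under compound versus vehicle treatment, reported as inhibition.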

[3] = NCI Yeast Anticancer Drug Screen. Data for the rad50EPP+ strain (AID 151);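 also: 0% = growth of vehicle-treated control cultures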; conditions: S. cerevisiae rad50 mutant strain, hits give high values
In short: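 Strain rad50EPP+; compound exposure; % growth inhibition vs vehicle.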

[4] = NCI Yeast Anticancer Drug Screen. Data for the mgt1 strain (AID 153); conditions: S. cerevisiae mgt1 mutant growth inhibition, hits give high values
In short: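 Read-out: yeast growth inhibition vs vehicle control. Strain mgt1, drawn from a panel altered in DNA damage repair or cell cycle control.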

[5] = NCI Yeast Anticancer Drug Screen. Data for the rad50 strain (AID 155);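 also: 0% = growth of vehicle-only cultures of the same strain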; conditions: S. cerevisiae rad50 strain growth inhibition, hits give high values
In short: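 Growth of the mutant yeast was measured after compound exposure and referenced to vehicle-treated cultures.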

[6] = NCI Yeast Anticancer Drug Screen. Data for the mec2-1 strain (AID 157); conditions: S. cerevisiae mec2-1 strain, hits give high values
In short: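 Cells of the genetically defined mec2-1 yeast strain are incubated with test compound. Inhibition of growth is calculated against vehicle-treated controls.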

[7] = NCI Yeast Anticancer Drug Screen. Data for the rad14 strain (AID 159);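 also: 0% = growth of vehicle-treated control cultures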; conditions: S. cerevisiae rad14 strain growth inhibition, hits give high values
In short: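 Here, inhibition of yeast growth was measured after compound exposure, using a strain with a genetic defect in DNA damage repair and vehicle-treated cultures as the reference.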

[8] = NCI Yeast Anticancer Drug Screen. Data for the sgs1 mgt1 strain (AID 161);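 also: 0% = growth of cultures given vehicle only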; conditions: S. cerevisiae sgs1 mgt1 strain, hits give high values
In short: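 Genetically altered yeast, compound exposure, growth inhibition relative to vehicle.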

[9] = NCI Yeast Anticancer Drug Screen. Data for the CLN2oe strain (AID 163);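 also: 0% = growth of vehicle-only control cultures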; conditions: S. cerevisiae CLN2oe strain, hits give high values
In short: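 Strain altered in cell-cycle control, incubated with compound; growth compared to solvent-treated controls.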

[10] = NCI Yeast Anticancer Drug Screen. Data for the cln2 rad14 strain (AID 165);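 also: 0% = growth equal to vehicle treated cultures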; conditions: S. cerevisiae cln2 rad14 strain, hits give high values
In short: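 The screen exposed genetically defined yeast (cln2 rad14) to test compounds and scored growth inhibition relative to vehicle-treated controls.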

[11] = NCI Yeast Anticancer Drug Screen. Data for the bub3 strain (AID 167); conditions: S. cerevisiae bub3 mutant strain, hits give high values
In short: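 Whole-cell yeast assay. The mutant strain was incubated with compounds, and growth inhibition was determined by comparison with vehicle-treated cells.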

[12] = NCI Yeast Anticancer Drug Screen. Data for the wt2 strain (AID 169);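 also: 0% = growth of vehicle-treated yeast cultures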; conditions: S. cerevisiae wt2 strain growth inhibition, hits give high values
In short: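 Steps: yeast strain treated with compound; growth recorded; inhibition calculated relative to cultures given vehicle alone.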

[13] = NCI Yeast Anticancer Drug Screen. Data for the mlh1 strain (AID 171);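 also: 0% = growth of vehicle-treated control cultures of the same strain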; conditions: S. cerevisiae mlh1 strain growth inhibition, hits give high values
In short: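 Yeast screen: mutant strain plus compound, growth scored against vehicle control wells.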

[14] = NCI Yeast Anticancer Drug Screen. Data for the sgs1 strain (AID 173);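 also: 0% = growth of vehicle-only control cultures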; conditions: S. cerevisiae sgs1 mutant, hits give high values
In short: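 Inhibition of yeast growth served as the measure. The mutant strain was treated with each compound, and growth was normalised to cultures receiving vehicle alone.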

[15] = NCI Yeast Anticancer Drug Screen. Data for the mlh1 rad18 strain (AID 175); conditions: S. cerevisiae mlh1 rad18 strain growth inhibition, hits give high values
In short: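 Compound-treated yeast growth, normalised to vehicle controls. Strain bears defined DNA repair mutations.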

[16] = NCI Yeast Anticancer Drug Screen. Data for the rad18 strain (AID 177); conditions: S. cerevisiae rad18 mutant growth inhibition, hits give high values
In short: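 Inhibition values reflect reduced yeast growth compared with vehicle-treated controls, using a strain engineered with a DNA damage repair defect.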

[17] = at 5.0 µM (retest, dose inferred, filed as 0.5)
[18] = at 50.0 µM (retest, dose inferred, filed as 5.0)

Measured: growth inhibition

CC1=CC(C)(C)SC(SSSC2=NC(C)=CC(C)(C)S2)=N1
inactive: [1]; at 1.2 µM -3% | [1]; at 3.7 µM -3% | [1]; at 11.0 µM 0% | [1]; at 33.0 µM 7% | [2]; at 1.2 µM -3% | [2]; at 3.7 µM -2% | [2]; at 11.0 µM 0% | [2]; at 33.0 µM 7% | [2]; at 100.0 µM 39% | [3]; at 1.2 µM -1% | [3]; at 3.7 µM -1% | [3]; at 11.0 µM 0% | [3]; at 33.0 µM 2% | [3]; at 100.0 µM 31% | [4]; at 1.2 µM -8% | [4]; at 3.7 µM 1% | [4]; at 11.0 µM 3% | [4]; at 33.0 µM 7% | [5]; at 1.2 µM -17% | [5]; at 3.7 µM -4% | [5]; [17] -6% | [5]; at 11.0 µM -4% | [5]; at 33.0 µM 1% | [5]; [18] 48% | [5]; at 50.0 µM 15.6% | [5]; at 100.0 µM 65% | [6]; at 1.2 µM -2% | [6]; at 3.7 µM -4% | [6]; [17] 0% | [6]; at 11.0 µM 0% | [6]; at 33.0 µM 8% | [6]; [18] 15% | [6]; at 50.0 µM 10.7% | [6]; at 100.0 µM 42% | [7]; at 1.2 µM -6% | [7]; at 3.7 µM -5% | [7]; at 11.0 µM -3% | [7]; at 33.0 µM 8% | [8]; [17] -10% | [8]; [18] 61% | [8]; at 50.0 µM 39.2% | [9]; at 1.2 µM -10% | [9]; at 3.7 µM -17% | [9]; at 11.0 µM -14% | [9]; at 33.0 µM -13% | [9]; at 100.0 µM 13% | [10]; [17] -9% | [10]; [18] 6% | [10]; at 50.0 µM 2.9% | [11]; at 1.2 µM -2% | [11]; at 3.7 µM -2% | [11]; [17] -1% | [11]; at 11.0 µM 1% | [11]; at 33.0 µM 1% | [11]; [18] 24% | [11]; at 50.0 µM -3.25% | [11]; at 100.0 µM 56% | [12]; at 1.2 µM -5% | [12]; at 3.7 µM -6% | [12]; at 11.0 µM -4% | [12]; at 33.0 µM 4% | [13]; at 1.2 µM -5% | [13]; at 3.7 µM -4% | [13]; at 11.0 µM 0% | [13]; at 33.0 µM 11% | [14]; at 1.2 µM -4% | [14]; at 3.7 µM -2% | [14]; at 11.0 µM 0% | [14]; at 33.0 µM 14% | [15]; [17] -4% | [15]; [18] 42% | [15]; at 50.0 µM 29.8% | [16]; at 1.2 µM -4% | [16]; at 3.7 µM 0% | [16]; at 11.0 µM 7% | [16]; at 33.0 µM 23%
active: [1]; at 100.0 µM 78% | [4]; at 100.0 µM 89% | [7]; at 100.0 µM 90% | [12]; at 100.0 µM 85% | [13]; at 100.0 µM 88% | [14]; at 100.0 µM 89% | [16]; at 100.0 µM 88%

O=C1C(CCSc2ccccc2)C(=O)N(c2ccccc2)C1c1ccccc1 (stereo unspecified)
active: [1]; at 33.0 µM 96% | [1]; at 100.0 µM 89% | [2]; at 33.0 µM 96% | [2]; at 100.0 µM 88% | [4]; at 33.0 µM 97% | [4]; at 100.0 µM 89% | [5]; at 33.0 µM 96% | [5]; [18] 85% | [5]; at 50.0 µM 90.9% | [5]; at 100.0 µM 89% | [6]; at 33.0 µM 95% | [6]; [18] 99% | [6]; at 50.0 µM 91.4% | [6]; at 100.0 µM 90% | [7]; at 33.0 µM 93% | [7]; at 100.0 µM 87% | [8]; [18] 99% | [8]; at 50.0 µM 92.3% | [9]; at 33.0 µM 95% | [9]; at 100.0 µM 85% | [10]; [18] 97% | [10]; at 50.0 µM 91.2% | [11]; at 33.0 µM 96% | [11]; [18] 98% | [11]; at 50.0 µM 90.7% | [11]; at 100.0 µM 88% | [12]; at 33.0 µM 95% | [12]; at 100.0 µM 90% | [14]; at 33.0 µM 96% | [14]; at 100.0 µM 87% | [15]; [18] 87% | [15]; at 50.0 µM 90.2% | [16]; at 33.0 µM 95% | [16]; at 100.0 µM 89%
inactive: [1]; at 1.2 µM 23% | [1]; at 3.7 µM 24% | [1]; at 11.0 µM 49% | [2]; at 1.2 µM -32% | [2]; at 3.7 µM -14% | [2]; at 11.0 µM 17% | [3]; at 1.2 µM -4% | [3]; at 3.7 µM -12% | [3]; at 11.0 µM -15% | [3]; at 33.0 µM 0% | [3]; at 100.0 µM -11% | [4]; at 1.2 µM 8% | [4]; at 3.7 µM -18% | [4]; at 11.0 µM 8% | [5]; at 1.2 µM 12% | [5]; at 3.7 µM 17% | [5]; [17] 28% | [5]; at 11.0 µM 35% | [6]; at 1.2 µM 11% | [6]; at 3.7 µM 13% | [6]; [17] 47% | [6]; at 11.0 µM 29% | [7]; at 1.2 µM -4% | [7]; at 3.7 µM -21% | [7]; at 11.0 µM 2% | [8]; [17] -3% | [9]; at 1.2 µM -8% | [9]; at 3.7 µM 2% | [9]; at 11.0 µM 48% | [10]; [17] 33% | [11]; at 1.2 µM 7% | [11]; at 3.7 µM 20% | [11]; [17] 25% | [11]; at 11.0 µM 46% | [12]; at 1.2 µM -5% | [12]; at 3.7 µM -4% | [12]; at 11.0 µM 22% | [14]; at 1.2 µM 7% | [14]; at 3.7 µM 15% | [14]; at 11.0 µM 44% | [15]; [17] 44% | [16]; at 1.2 µM -15% | [16]; at 3.7 µM -3% | [16]; at 11.0 µM 24%
